Out of some 38,000 compounds screened, about 1,200 (3.2%) showed an effect of 50% or more. The median lay at about -58%. The sample holds strong results, similar compounds and a random draw of the others, so the mix is not that of the screen.
These molecules were tested on Plasmodium falciparum (assay: Calibr Malaria Delayed Death Assay SOP). Details: concentration 4.99e-06 (unit not given; other assays of the set use mol/L).
Assay type: functional, organism-based
Parameters: scale not given: in the data most compounds retested in dose-response had high values

Row | SMILES | Percent Effect
1 | Cc1cc(N2CCC3(CCCN(C4CCOCC4)C3=O)C2)ccn1 (stereo unspecified) | -85.7%
2 | Cc1cnn(Cc2ccc(NC(=O)N3CCCC3)cc2)c1 | -108.6%
3 | O=C(Cn1cc(C2CC2)nn1)N(Cc1cccs1)CC1CCCO1 (stereo unspecified) | -9.508%
4 | CN1CC=C(CCN(C)C(=O)CCc2ccccc2)CC1 | 19.5%
5 | CNc1cc(-c2cccc(CN)c2)c2cc[nH]c2n1 | -44.1%
6 | Cc1cc(CN2CCC(C3CCN(CCc4ccccc4)C3)CC2)[nH]n1 (stereo unspecified) | 35.64%
7 | Cc1noc(C)c1CN1C[C@H]2CNC[C@H]2C1 | 5.878%
8 | OC1CCN(c2ccnc3c(F)cc(Br)cc23)CC1 | -18.79%
9 | CC(=O)NC1CCCN(C(=O)NCc2cccnc2N(C)C)C1 (stereo unspecified) | -14.71%
10 | CC(=O)NC[C@@H]1C=C(C)[C@H](CC(=O)NCCN(C)C)C[C@H]1C(C)C | -26.76%
11 | COCCC(=O)Nc1nc2c(OC)cc(F)cc2s1 | -96.38%
12 | COc1ncccc1CN1CC[C@H]2[C@H]1CCN2CCN(C)C.O=C(O)C(F)(F)F.O=C(O)C(F)(F)F.O=C(O)C(F)(F)F.O=C(O)C(F)(F)F | 52.47%
13 | CCNC(=O)c1ccnc(CC2COc3c(cccc3OC)C2)c1 (stereo unspecified) | -85.49%
14 | c1cc(-c2n[nH]cc2-c2ccnc(N3CCCC3)n2)ccn1 | 80.23%
15 | Nc1nc2c(c(N3CCC(CCn4cccn4)CC3)n1)CCNCC2 | 0.6794%
16 | Cc1ncccc1CNCC1CCN(CC(O)c2ccccc2)CC1 (stereo unspecified) | 29.35%
17 | Cn1c(CN2CCCC(N3CCCCCC3)C2)cc(=O)n(C)c1=O (stereo unspecified) | -10.45%
18 | CCC(CO)N(Cc1ccsc1)Cc1cccc(O)c1 (stereo unspecified) | 67.4%
19 | CC(C)CC(NCc1cccs1)c1ccccn1 (stereo unspecified) | -24.93%
20 | CCC(c1ccccc1)N1CCN(CCO)CC1 (stereo unspecified) | -35.6%
21 | COCCCN(C)C(=O)c1cccc(Nc2cnccn2)c1 | -92.25%
22 | COCC1CC2(CCN(C(=O)c3ccccc3C)CC2)CN1C(C)C.O=C(O)C(F)(F)F (stereo unspecified) | -58.35%
23 | O=C(O)C(F)(F)F.O=C(c1cccs1)N1CC[C@@H]2CN(C3CCOCC3)CCO[C@@H]2C1 | -28.53%
24 | Cn1nc(CNC(=O)C2CCN(S(C)(=O)=O)CC2)cc1C1CC1 | -29.39%
25 | Cc1ccc(C(CNCc2ncc[nH]2)N2CCOCC2)s1 (stereo unspecified) | 32.72%
26 | CCOc1ccc(CNCCCn2ccnc2)cc1Br | 79.67%

Row | SMILES | Percent Effect
27 | c1ccc2c(c1)cnn2CCCNC1CCOC2(CCOCC2)C1 (stereo unspecified) | 68.4%
28 | O=C1N(Cc2ccc(F)c(F)c2)CCCC1(O)CNCC1CCCCC1 (stereo unspecified) | 73.06%
29 | O=C(c1cnc2ccc(Cl)cc2c1NCc1ccco1)N1CCCCC1 | -150.7%
30 | Cc1ncncc1C(=O)N1CCCC(c2[nH]ncc2S(C)(=O)=O)C1 (stereo unspecified) | -131.2%
31 | N#CCCSc1nnc(Cc2ccccc2F)o1 | 0.1656%
32 | COCCN(Cc1sccc1C)C(=O)COc1ccccc1O | -70.17%
33 | O=C(O)C(F)(F)F.O=C(O)C(F)(F)F.c1cncc(C2COC3(CCN(Cc4ccsc4)CC3)C2)c1 (stereo unspecified) | 12.38%
34 | COCCN1CCC(CNCc2c[nH]nc2C(C)(C)C)CC1 | -136.4%
35 | CCC(NC1CCN(S(C)(=O)=O)CC1)c1cccs1 (stereo unspecified) | -138.1%
36 | COc1ccc(C(C)NCc2c[nH]nc2C)cc1Br.Cl (stereo unspecified) | 17.2%
37 | CCNc1ncc2c(n1)CN(c1ccc(Cl)cc1)C2=O | -180.2%
38 | Cc1cnn(CCCNCc2csc(COc3ccccc3)n2)c1 | 70.2%
39 | Cc1c(C(C)N)cnn1-c1ccccn1 (stereo unspecified) | -122.1%
40 | Cn1cc(C2COC3(CCN(C(=O)c4ccccn4)CC3)C2)cn1.O=C(O)C(F)(F)F (stereo unspecified) | -70.09%
41 | COc1cc(F)ccc1C(C(=O)O)N(C)CCN1CCOCC1 (stereo unspecified) | 79.89%
42 | O=C(c1ccsc1)N1CCC2(CC1)CCN(S(=O)(=O)C1CC1)CC2 | 5.88%
43 | Cc1cc(N2CCC(O)(CN(C)C)C2)c2cc3c(cc2n1)OCO3 (stereo unspecified) | 89.44%
44 | CCc1noc(CN2CCCC(Cn3nc(C)nc3C)C2)n1 (stereo unspecified) | -109.5%
45 | CCc1c(C)nc2ccccc2c1N1CCC(C(=O)NC)CC1 | 51%
46 | CC(C)C(=O)N1CCCC2(CCCN2Cc2cccnc2)C1 (stereo unspecified) | -19.91%
47 | Cn1ccnc1CN1CCCCC1c1nc(-c2ccccc2)no1 (stereo unspecified) | -149.2%
48 | O=C(CC1CCc2ccccc21)N1CCC(O)(Cn2ccnc2)CC1 (stereo unspecified) | -24.52%
49 | Cn1ccnc1NC[C@@H]1CCC[C@@H]2CN(Cc3cccnc3)C[C@@H]21.O=C(O)C(F)(F)F | -26.47%
50 | Cc1cccc(OC2CCN(C(=O)c3ccc4ncsc4c3)CC2)n1 | -115.6%
51 | O=C(c1csnn1)N1CCCC(n2cncn2)C1 (stereo unspecified) | -97.91%
52 | Cc1c(C(=O)N2CCCC(O)(CN(C)C)CC2)c2cc(O)ccc2n1C (stereo unspecified) | -101.4%

Row | SMILES | Percent Effect
53 | CC(C)OCc1noc(C2CCOC2)n1 (stereo unspecified) | -54.08%
54 | O[C@H]1CC[C@@H](Cc2cc(-c3ccccc3)on2)O[C@@H]1CNCC1CC1 | 37.66%
55 | Cn1cc(-c2cnc(N3CCOCC3)nc2)cc1C(=O)NCCC#N.O=C(O)C(F)(F)F | -137.7%
56 | CN(C)C(=O)CCS(=O)(=O)Cc1cc(Cl)c2c(c1)OCO2 | -99.04%
57 | Cc1[nH]ncc1C(=O)NCC(CO)Cc1ccc(Cl)cc1 (stereo unspecified) | -37.01%
58 | CS(=O)(=O)NCc1nnc2n1CCN(Cc1cccnc1)C2 | -124.8%
59 | Cc1noc(C(C)C)c1C(=O)N1CCOCC1CC(=O)c1ccco1 (stereo unspecified) | -42.91%
60 | COc1ccc(F)c(CN2CCCC(O)(CNCc3ccon3)C2=O)c1 (stereo unspecified) | -23.9%
61 | O=C1CN(C(=O)c2ccc(F)cc2)CC(O)CN1Cc1cccs1 (stereo unspecified) | 88.73%
62 | Cl.Cl.NCC1[C@H]2CN(CCc3ccccc3)C[C@@H]12 (stereo partly specified) | 86.43%
63 | Cc1nc(C)n(CC2CCCN(Cc3noc(C)n3)C2)n1 (stereo unspecified) | -83.37%
64 | Cc1cn2c(n1)C(CNCC1=Cc3ccccc3OC1)CCC2 (stereo unspecified) | 78.44%
65 | Cc1cc2nc(CN(C)c3ccc(Cl)cc3)cc(=O)n2o1 | -90.64%
66 | N#Cc1c(N)nc2c(c1-c1c[nH]nc1C1CCCCC1)CNCC2 | 6.508%
67 | O=C(NC1CC2(CCN(CCO)CC2)c2ccccc21)c1ccncc1.O=C(O)C(F)(F)F.O=C(O)C(F)(F)F (stereo unspecified) | -81.16%
68 | CN(C)S(=O)(=O)N1CC[C@]2(O)CCN(CCCc3cccnc3)C[C@@H]2C1 | -68.67%
69 | O=C(NCCOc1ccc(Cl)cn1)Nc1nccs1 | -1.653%
70 | CC(O)CN1CCC(CNCc2ccc(S(C)(=O)=O)cc2)CC1 (stereo unspecified) | -36.2%
71 | Cc1nsc(N2CCCN(c3nc(C4CC4)ns3)CC2)n1 | -111.5%
72 | CCc1nc2n(n1)CC(NCc1cc(OC)c3c(c1)OCCO3)CC2 (stereo unspecified) | -60.23%
73 | Cc1ccc(S(=O)(=O)Cc2nnc(C)n2C)cc1 | -134.3%
74 | COc1ccc(CNCC2CCN(c3ccccc3OC)C2)cc1O (stereo unspecified) | 21.41%
75 | O=C1c2cnc(N3CCCCC3)nc2CN1c1ccc2c(c1)OCO2 | -196%
76 | COc1cc(CNc2cc(N3CCCC3CO)ncn2)ccn1 (stereo unspecified) | -84.2%
77 | Cn1cnnc1CC1CCN(Cc2nn(C)c3cccc(Cl)c23)CC1 | -15.19%
78 | Cc1noc(C)c1CN1C[C@@H]2COC[C@]2(COc2ccc(C#N)cn2)C1 | -26.6%

Row | SMILES | Percent Effect
79 | Cc1ccc(C(=O)N(Cc2cccnc2)C[C@@H]2CCC(=O)N2)s1 | -86.25%
80 | Cc1nn(C)c(C)c1C1COCCN1c1ncncc1Br (stereo unspecified) | -86.62%
81 | COCC1CC2(CCN(Cc3ccc(C)o3)CC2)CN1C(C)C.O=C(O)C(F)(F)F.O=C(O)C(F)(F)F (stereo unspecified) | 34.42%
82 | CN(C)CCCNCC1CCOC(C)(C)C1 (stereo unspecified) | 16.23%
83 | Cc1nc(CN2CC[C@H](OCC3CC3)[C@@H]2Cc2cccnc2)cs1.O=C(O)C(F)(F)F.O=C(O)C(F)(F)F | 60.39%
84 | CN1CCC(NCC2(O)CCCN(Cc3ccccc3F)C2=O)CC1 (stereo unspecified) | 4.135%
85 | CC(C)(C)CNC(=O)c1ccc(C(=O)O)cc1 | -149.2%
86 | c1cnn(C2CN(c3nc(-c4ccncc4)nc4c3CCC4)C2)c1 | -81.86%
87 | CSc1ccccc1C(=O)N1C[C@@H](N(C)C)[C@H](c2ccc(C)cc2)C1 | -25.73%
88 | CC(C#N)CN(C)C(=O)CCNC(=O)OCC(F)(F)F (stereo unspecified) | -88.17%
89 | Cc1ccc(NCCCc2c(C)noc2C)nn1 | -93.73%
90 | CC(C)c1nn(C)c(Cl)c1CNCCn1cccn1 | 8.083%
91 | CC1CCN(CCNC(=O)c2ccn(-c3ccc(F)cc3)n2)CC1 | 59.32%
92 | OC1COCCN(Cc2cc(-c3ccccc3OC(F)(F)F)no2)C1 (stereo unspecified) | -13.03%
93 | CC(C)c1cc(Br)ccc1NC(=O)NC(C)(CO)CO | -72.51%
94 | Cc1csc(CN2CC[C@H]3O[C@H](C(=O)Nc4cccnc4)CC[C@H]32)n1.O=C(O)C(F)(F)F.O=C(O)C(F)(F)F | -21.13%
95 | COc1ccc(-c2ccc(C3CNCCO3)nc2)cc1.Cl (stereo unspecified) | 63.33%
96 | CCNC(=O)[C@@H]1C[C@H](N)CN1c1cc(CC)nc(N(C)C)n1 | -75.2%
97 | COCC(O)CN(C)c1ccnc2cc(Br)ccc12 (stereo unspecified) | 94.48%
98 | COCCC1COC2(CCN(C(=O)c3cccnc3)CC2)C1.O=C(O)C(F)(F)F (stereo unspecified) | -117.3%
99 | CN1CCN([C@@H]2CCN(Cc3cccc(-n4cccn4)c3)C[C@H]2O)CC1 | -47.29%
100 | Oc1ccc(Cl)cc1CNCc1ccccc1C(F)(F)F | 63.6%
101 | COCCN1Cc2ccccc2C2(CCN(C(=O)c3ccno3)CC2)C1 | -21.64%

Source: ChEMBL document CHEMBL3988442, “University of Dundee, Small-Polar-MMV Screening Library” (2021)
